Test results as given in PubChem BioAssay (NCI).
Values joined by “and” are separate entries in the source; they are usually repeats but may differ in a detail not shown here. Equal values may be shown once. About 83,000 compounds went through this panel and 20% of them were active in at least one assay; those are over-represented in the sample as a whole.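 The endpoint reported here, percent growth, reads 100 for growth as untreated, 0 for no net growth and -100 for all cells dead.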 Unmarked numbers belong to inactive results. Active and inactive are the calls of the source. The calls were made as follows: active = growth percent below 10; inactive = the rest.

System: MDA-MB-468 breast
Test: NCI-60 one-dose screen, 48 h (100 = growth as untreated, 0 = no growth, -100 = all killed)
Conditions: 10 µM unless noted

Question: `C=CCN1C(=O)/C(=c2\sc3n(c2=O)NC2C(N=3)N(CC)C(=O)N2CC)c2ccccc21` (stereo not given) was tested. Which growth did it give?
Answer: The growth was 44.6%.

Question: `COc1ccc2occ(C3=C(c4c[nH]c5ccccc45)C(=O)NC3=O)c2c1` was tested. Which growth did it give?
Answer: The growth was -2.93% (active).

Question: `CCOC(=O)/C(C#N)=C(/C)C1CC1` was tested. Which growth did it give?
Answer: Its growth is 98.3%.

Question: With `O=C1/C(=C/c2ccc(Cl)cc2Cl)CN(S(=O)(=O)c2ccccc2)C/C1=C\c1ccc(Cl)cc1Cl` as the compound, how does the growth read?
Answer: Its growth is -24.5% (active).

Question: How did the growth turn out when `COc1ccc(-n2ncc3c2ccc2cc(S(=O)(=O)c4ccccc4)c(=O)n(C)c23)cc1` was run?
Answer: The growth was 94.5%.

Question: How did the growth turn out when `O=S(=O)(NCCNc1cc(-c2c(-c3cccc(O)c3)nc3sccn23)ccn1)c1ccc(C(F)(F)F)cc1` was run?
Answer: Its growth is 30.7%.

Question: How did the growth turn out when `Cc1ccc(C(=O)CSc2nc3ccccc3c(=O)n2C)cc1` was run?
Answer: The growth was 82.6%.

Question: For `CNc1cccc2c1C(=O)c1cccc(N)c1C2=O`, which growth is on record?
Answer: The growth was 46.1%.

Question: With `Cn1cc(-c2nc(N)nnc2-c2c[nH]c3ccccc23)c2cc(Br)ccc21` as the compound, how does the growth read?
Answer: The growth was 33%.

Question: How did the growth turn out when `CNC(=O)c1cc(N2CCc3cc(NC(=O)Nc4ccc(Cl)c(C(F)(F)F)c4)ccc32)ccn1` was run?
Answer: Its growth is 57%.

Question: Which growth does the source give for `NS(=O)(=O)c1ccc(CN=C2NC(=O)S/C2=C\c2ccc(Br)cc2)cc1` here?
Answer: The growth was 97.1%.

Question: For `O=C1/C(=C/c2ccc(-c3ccc(Cl)cc3)o2)SC(=S)N1CCc1ccc(O)cc1`, which growth is on record?
Answer: The growth was 87%.

Question: For `CCOC(=O)c1c(C(F)(F)F)n([O-])c2ccc(Cl)cc2[n+]1=O`, which growth is on record?
Answer: Its growth is -55.3% (active).

Question: With `COc1cc2c(c(OC)c1OC)C(=O)CC(c1cccc(NC(=O)c3ccc(C#N)cc3)c1)O2` (stereo not given) as the compound, how does the growth read?
Answer: The growth was 48.8%.

Question: How did the growth turn out when `O=C1c2c(c3c4cccc(F)c4[nH]c3c3ccc4ccccc4c23)C(=O)N1O` was run?
Answer: The growth was 54.3%.

Question: With `CC(=O)OC[C@H]1O[C@@H](n2c(=O)cc(N)[nH]c2=O)C(OC(C)=O)[C@@H]1OC(C)=O` (stereo not given in full) as the compound, how does the growth read?
Answer: The growth was 98.8%.

Question: With `COC(=O)c1nc(N)nc(C(=O)OC)c1C(=O)c1ccc(OC)cc1` as the compound, how does the growth read?
Answer: The growth was 98.1% and 47.2%.

Question: `Cc1cccc([N+](=O)[O-])c1Cl` was tested. Which growth did it give?
Answer: Its growth is 92.4%.

Question: For `Cc1ccc(-c2csc(NC(=O)CSc3nc(-c4ccccc4)cc(=O)[nH]3)n2)cc1`, which growth is on record?
Answer: Its growth is 108%.

Question: `S=C(NCc1ccccc1)N1CCC(CCCC2CCN(C(=S)NCc3ccccc3)CC2)CC1` was tested. Which growth did it give?
Answer: The growth was 69.1%.

Question: Which growth does the source give for `CC(=O)Nc1ccc(O)cc1` here?
Answer: The growth was 105% and 111%.

Question: With `C=CCn1c(SCC(=O)Nc2ccc(C(=O)/C=C/c3ccc(Cl)cc3)cc2)nnc1-c1ccccc1` as the compound, how does the growth read?
Answer: The growth was 101%.

Question: How did the growth turn out when `Cc1nn(-c2ccccc2)c2nc(Cl)c(/C=C/C(=O)c3ccccc3)c(-c3ccccc3)c12` was run?
Answer: The growth was 105%.

Question: `Brc1ccc(-n2cc(-c3nn[nH]n3)c(-c3cccs3)n2)cc1` was tested. Which growth did it give?
Answer: The growth was 92.4%.

Question: For `CC(C)CCSc1nc(Nc2ccccc2)c(C#N)c(-c2ccc(F)cc2)n1`, which growth is on record?
Answer: Its growth is 60.6%.

Question: `NC1=CC(=O)C(=O)c2cccnc21` was tested. Which growth did it give?
Answer: The growth was 81.3%.

Question: With `COc1ccc(OCC(CO)N2CCN(c3ccccc3)CC2)cc1` (stereo not given) as the compound, how does the growth read?
Answer: The growth was 99.6%.

Question: With `Cc1ccc2c(-c3nnc(N)s3)cc(=O)oc2c1C` as the compound, how does the growth read?
Answer: The growth was 95.6%.

Question: With `Cc1cccc(N2CCN(C3=C(Cl)C(=O)c4ncccc4C3=O)CC2)c1` as the compound, how does the growth read?
Answer: The growth was -66.6% (active).

Question: For `CC(C)C(=O)Nc1ccc([N+](=O)[O-])c(C(F)(F)F)c1`, which growth is on record?
Answer: The growth was 61.7%.

Question: For `COc1cc(/C=C/C(=O)c2ccc(F)cc2)ccc1Oc1nc(NCCO)nc(N2CCOCC2)n1`, which growth is on record?
Answer: Its growth is 77.2%.

Question: `O=NN(Cc1cccnc1)C(=O)NC1CCCCC1` was tested. Which growth did it give?
Answer: Its growth is 104%.

Question: Which growth does the source give for `Clc1nn2c(Cn3cnc4c(NCc5ccccc5)ncnc43)nnc2c2ccccc12` here?
Answer: The growth was 35.3%.

Question: With `C=C(C)[C@@H]1CC[C@]2(C(=O)OCCOCCOCC[P+](c3ccccc3)(c3ccccc3)c3ccccc3)CC[C@]3(C)[C@H](CC[C@@H]4[C@@]5(C)CC[C@H](C)C(C)(C)[C@@H]5CC[C@]43C)[C@@H]12` as the compound, how does the growth read?
Answer: Its growth is -67.6% (active).

Question: For `COc1cc(C2C=C(c3cccc(NC(C)=O)c3)Nc3ncnn32)cc(OC)c1OC` (stereo not given), which growth is on record?
Answer: Its growth is 13.4%.

Question: For `BrC1CC(Br)c2c1c1c(c3c2C(Br)CC3Br)C(Br)CC1Br` (stereo not given), which growth is on record?
Answer: The growth was 79%.

Question: How did the growth turn out when `C[n+]1c(-c2ccccc2)c2cc(N)ccc2c2ccccc21` was run?
Answer: The growth was -15.4% (active).

Question: Which growth does the source give for `NCCCN` here?
Answer: The growth was 107%.

Question: How did the growth turn out when `CC(C)(CCCN=C(N)Nc1ccc(Cl)cc1)c1ccc(F)cc1` was run?
Answer: The growth was 16.1%.

Question: How did the growth turn out when `COc1ccc(COC(=O)CC(C)C)cc1` was run?
Answer: Its growth is 102%.
